Anthrax LF prot: Bacillus anthracis LF protease inhibitors, primary screen, biochemical, multiplex microsphere, MLPCN library; Lethal factor (Bacillus anthracis), P15917; multiplex microsphere protease cleavage assay; inhibition, % at 10 µM; hit rate 0.12% among 360,000
Target sequence (P15917 whole entry, looked up): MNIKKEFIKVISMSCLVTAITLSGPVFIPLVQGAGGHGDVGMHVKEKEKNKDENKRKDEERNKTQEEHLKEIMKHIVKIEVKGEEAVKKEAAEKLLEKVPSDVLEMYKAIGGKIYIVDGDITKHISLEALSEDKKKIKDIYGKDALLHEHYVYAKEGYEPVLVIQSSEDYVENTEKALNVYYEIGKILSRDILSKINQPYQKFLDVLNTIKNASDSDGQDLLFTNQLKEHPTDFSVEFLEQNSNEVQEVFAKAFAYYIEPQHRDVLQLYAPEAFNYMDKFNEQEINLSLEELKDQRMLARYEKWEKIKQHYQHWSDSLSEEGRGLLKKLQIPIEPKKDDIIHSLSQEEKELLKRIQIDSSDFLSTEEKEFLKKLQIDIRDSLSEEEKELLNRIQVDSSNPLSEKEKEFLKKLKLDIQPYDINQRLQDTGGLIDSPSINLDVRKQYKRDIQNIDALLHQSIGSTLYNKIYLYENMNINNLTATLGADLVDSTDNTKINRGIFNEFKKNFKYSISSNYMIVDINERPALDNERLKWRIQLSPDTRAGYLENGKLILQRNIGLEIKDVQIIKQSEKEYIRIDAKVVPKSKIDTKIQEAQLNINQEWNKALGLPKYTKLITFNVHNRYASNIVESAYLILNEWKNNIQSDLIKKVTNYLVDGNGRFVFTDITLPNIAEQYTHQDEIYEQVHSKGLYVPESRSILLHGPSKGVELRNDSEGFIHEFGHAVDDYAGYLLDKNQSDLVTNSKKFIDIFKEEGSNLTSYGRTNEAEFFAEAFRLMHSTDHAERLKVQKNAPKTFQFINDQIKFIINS
Autofluor counter: counter-screen for toxin protease inhibitors: compound fluorescence; compound autofluorescence counterscreen, microsphere flow cytometry; stronger effect = higher value; fluorescence intensity (concentration not given with the values); hit rate 3.1% among 360,000; in the data active = fluorescence intensity above about 16000; inconclusive = no clear call, values can overlap the other calls
BJeLR viability: MLPCN primary cell-based screen for lethality selective to Ras in HRASV12 cells; BJeLR (HRASV12) viability, CellTiter-Glo ATP luminescence, 48 h; inhibition, % (concentration not given with the values); hit rate 0.17% among 300,000; in the data active = inhibition above about 50%; inconclusive = no clear call, values can overlap the other calls
BoNT A protease: BoNT/A light chain protease inhibitors, primary screen, biochemical, flow cytometry, MLPCN library. inhibition, % at 10 µM. multiplex microsphere protease substrate cleavage. hit rate 0.17% among 360,000. AID 588499, 2011. Botulinum neurotoxin type A light chain protease (Clostridium botulinum A str. ATCC 3502)
BH1578 lux ind: inducers of Vibrio cholerae quorum light production without autoinducers, primary screen, BH1578 luxS cqsA deficient, single point; V. cholerae BH1578 lux reporter, luminescence, 6 h; activation, % at 18.7 µM; hit rate 0.16% among 350,000; in the data active = activation mostly above about 9.7%, no sharp cut-off; inconclusive = no clear call, values can overlap the other calls; inactive = mostly below about 3.7%
BoNT-F LC inh: BoNT/F light chain protease inhibitors, primary screen, biochemical, flow cytometry, MLPCN library; Multiplex microsphere protease cleavage assay; inhibition, % at 10 µM; hit rate 0.22% among 360,000; AID 588497, 2011; in the data active = inhibition above about 35%, passing the limit was not always enough; inconclusive = no clear call, values can overlap the other calls
Numbers stand for hits; i = inactive; ? = inconclusive; nt = not tested or not shown. The list is not random: actives were taken first. Their share in the collection is about 3.7%. Cut-off read from the data, not from the text of the source, unless noted: active = inhibition above about 30%; inconclusive = no clear call, values can overlap the other calls; inactive = below that.

SMILES | Anthrax LF prot | Autofluor counter | BJeLR viability | BoNT A protease | BH1578 lux ind | BoNT-F LC inh
COc1ccc(NC(=S)NNC(=O)C(C)n2nc(C)c([N+](=O)[O-])c2C)cc1 (stereo not given) | i | i | i | i | i | i
CNc1nc(NCc2ccc(N(C)C)cc2)c2sccc2n1 | i | i | nt | i | i | i
CC(=O)c1ccc(NC(=O)CCC(=O)OCC(F)(F)C(F)F)cc1 | i | 20248 | i | ? | i | i
CN1C2C=CC(=O)C1C1C(=O)N(c3ccccc3)C(=O)C12 (stereo not given) | i | i | nt | i | nt | i
CCOC(=O)C1CCN(C(=O)N(C)C)CC1 | i | 23160 | i | i | i | i
CCn1cc(Br)c(C(=O)Nc2ccc(OC)cc2)n1 | i | i | i | i | i | i
COC(=O)[C@H]1C[C@H](OC(=O)NC2CC2)[C@@]2(O)CN(S(=O)(=O)c3ccc(C)cc3)CC2[C@H]1C(=O)OC (stereo not given in full) | i | i | nt | i | i | i
Cc1ccc(-c2ccc(S(=O)(=O)N3CCN(C)CC3)cc2)cc1 | i | 21880 | i | i | i | i
COc1ccccc1NC(=O)Nc1ncccc1C | i | 22096 | i | i | i | i
Cc1ccc(Cl)cc1-c1cc(C(=O)Nc2ccc(F)cc2)[nH]n1 | i | i | nt | i | i | i
Cc1ncsc1C(=O)NCc1ccc(N2CCCC2=O)cc1 | i | 16227 | i | i | i | i
CS(=O)(=O)N1CCN(c2ccccc2NC(=O)c2ccc(-c3ccc(Br)cc3)o2)CC1 | i | 16514 | i | i | i | i
C=CCn1cc(C(=O)NCc2ccco2)c(=O)c2cc(S(=O)(=O)N3CCCCCC3)ccc21 | i | 16902 | i | i | i | i
CCC(=O)Nc1ccc2c(c1)ncn2-c1ccccc1 | i | 21985 | i | i | i | i
O=C(Nc1cccc(F)c1)C1CCN(C(=O)c2ccc(Br)cc2)CC1 | i | 23473 | i | i | i | i
Cn1c(=O)c2c(nc(CN3CCN(C(=O)c4ccco4)CC3)n2CCc2ccccc2)n(C)c1=O | i | 21635 | i | i | i | i
CC(NC(=O)c1ccccc1Cl)C(=O)Nc1ccc2c(c1)OCO2 (stereo not given) | i | i | nt | i | i | i
COc1ccc(-c2c(Sc3ccccc3)c3cc(-c4ccc5c(c4)OCO5)ccc3n2C)cc1 | i | i | nt | i | nt | i
COc1cc2c(C(=O)N3CCN(C)CC3)c(C)n(-c3ccccc3)c2cc1Br | i | 25113 | i | i | i | i
CCc1ccccc1N1CSC2=C(C#N)C(c3cc(OC)c(OC)cc3OC)CC(=O)N2C1 (stereo not given) | i | i | i | i | i | i
CC(=O)c1ccc(OC(=O)C(CCS(C)(=O)=O)N2C(=O)c3ccccc3C2=O)cc1 (stereo not given) | i | 21318 | i | i | i | i
CCNc1nc(C)nc2c1oc1ccccc12 | i | i | i | i | i | i
COc1cc(-c2nnc(SCC#CCO)o2)cc(OC)c1OC | i | 22486 | i | i | i | i
COc1ccc(S(=O)(=O)NC(=O)C2(C)CCN2C(=O)C2(c3ccc(Cl)cc3)CCC2)cc1 (stereo not given) | i | i | nt | i | i | i
COc1cccc(C2C(C(=O)Nc3ccc(C)cc3C)=C(C)Nc3ncnn32)c1OC (stereo not given) | i | 19983 | i | i | i | i
SMILES | Anthrax LF prot | Autofluor counter | BJeLR viability | BoNT A protease | BH1578 lux ind | BoNT-F LC inh
O=C(OC1CC2CC1[C@H]1CCCCN1C2=O)N1CCCCC1 (stereo not given in full) | i | i | nt | i | nt | i
C=CCOn1c(=O)c(-c2cccs2)[n+]([O-])c2ccccc21 | i | 21222 | i | i | i | i
CCc1nc2ccccc2c(C(=O)O)c1C | i | 22245 | i | i | i | i
Cc1cc(/C=C2/SC(=S)N(c3cccc(C(F)(F)F)c3)C2=O)c(C)n1-c1cccnc1 | 46 | i | i | 53 | i | 84
COc1ccc(OC)c(N/C=C2/CCCCC2=O)c1 | i | 21967 | i | i | i | i
O=C(Nc1ccc(C(F)(F)F)cc1Cl)c1ccc(Cn2cc(Br)cn2)o1 | i | i | i | i | i | i
Cc1ccccc1SCC(=O)Nc1cc(C(F)(F)F)ccc1N1CCOCC1 | i | i | i | i | i | i
Cc1nc(N)sc1-c1csc(Nc2ccc(Cl)cn2)n1 | i | 16519 | i | i | i | i
CCN(CC)S(=O)(=O)c1ccc(S(=O)(=O)N(CC(=O)Nc2ccccc2)Cc2ccco2)cc1 | i | 22492 | i | i | i | i
CN(C)/C=N/c1ncc(C(=O)c2ccc(Cl)cc2Cl)s1 | i | i | i | i | i | i
COc1ccccc1CNC(=O)C1CCN(Cc2nc(-c3cccc(Cl)c3)oc2C)CC1 | i | i | i | i | i | i
Cn1c(Cc2cccs2)nnc1SCC(=O)N1CCCc2ccccc21 | i | i | i | i | nt | i
CC(C)Nc1nc(NC(C)C)nc(N(C)N)n1 | i | i | i | i | i | i
Cc1ccc(S(=O)(=O)N2CCC(C(=O)NCCN3CCCCCC3)CC2)cc1 | i | 18618 | i | ? | i | i
O=C(NCC(c1ccco1)N1CCCC1)c1cc2ccccc2s1 (stereo not given) | i | 16777 | nt | i | i | i
Cc1c(/C=N/n2cnnc2)c2ccccc2n1CCOc1ccc(Cl)cc1 | i | 16355 | i | i | i | i
CC(CC(=O)O)CC(=O)Nc1ccccc1C(=O)O (stereo not given) | i | 22711 | i | i | i | i
O=C(Oc1nsnc1N1CCOCC1)c1ccccc1 | i | i | i | i | i | i
O=S(=O)(c1ccccc1)n1cc(-c2cccc3nccn23)c2ccccc21 | i | i | nt | i | i | i
COc1ccc(-c2cc3c(c4c2ccn4C)C2CCC3O2)cc1OC (stereo not given) | i | i | nt | i | nt | i
COc1ccc(CNC(=O)Nc2ccccc2)cc1 | i | i | i | i | i | i
CCc1nnc(NC(=O)CCN2C(=O)c3ccccc3C2=O)s1 | i | 22862 | i | i | i | i
COc1ccc(CCNC(=O)c2nonc2N)cc1OC | i | 20897 | i | i | i | i
CN(CCc1ccccn1)Cc1ccc(Cl)cc1Cl | i | 24561 | i | i | i | i
CN1CCN(c2ccc(-c3cccc4nccn34)cn2)CC1 | i | i | nt | i | i | i
Cc1ccc(-c2noc(CCC(=O)NCC3CCCO3)n2)cc1 (stereo not given) | i | 23346 | i | i | i | i
CC1CCN(S(=O)(=O)c2ccc3c(c2)c(=O)c(C(=O)NC2CCCC2)cn3C)CC1 | i | 20721 | i | ? | i | i
Cc1cccc(NC(=O)COc2cccc3c2CCNC3=O)c1 | i | i | nt | i | i | i
